This is an account of results in PubChem BioAssay (NCATS).

SMILES strings stand for the structures. Records with an inconclusive call do not appear. Where a call stands in place of a potency, no number is given. Calls of active or inactive are those of the source. The call rests on the fitted dose curve; in most records, active means well fitted activation curve with a large enough effect; inconclusive means small, poorly fitted or top-dose-only effect, or effect the other way; inactive means flat fitted curve, though single readings scatter.
Potency means the concentration at half of the fitted maximal effect.

The nature of this test: Cellular Toxicity (caspase-3) NIH 3T3 (AID 666).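 Further: caspase signal read after 16 h compound exposure.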 The following applies: NIH 3T3 caspase-3 activation, apoptosis/toxicity; series mostly up to 92.2 µM. The text has this:
NIH Chemical Genomics Center [NCGC]
NIH Molecular Libraries Screening Centers Network [MLSCN]
National Institutes of Environmental Health Sciences [NIEHS]
National Toxicology Program [NTP]
We have developed a 1536-well cell-based assay for quantitative high throughput screening (qHTS) against a number of cell lines to determine in vitro caspase 3/7 of small molecules. This particular assay uses the NIH 3T3 cell line which is derived from mouse fibroblasts.
NCGC Assay Protocol Summary:
The Caspase-Glo 3/7 assay (Promega) is a homogeneous method to measure caspase-3 and caspase-7 activities in cultured cells. The quantitation of caspase 3/7 activity is based on the cleavage of a peptide-aminoluciferin substrate. After caspase cleaves the substrate the free aminoluciferin is liberated and serves as the substrate of luciferase, which generates the light. The luminescent signal is proportional to amount of caspase 3/7 activity present.
Using the Caspase-Glo 3/7 assay, the amount of caspase 3/7 activity was measured in the NIH 3T3 cell line with complete culture medium following compound treatment for 16 hours. The assay was performed in opaque white 1536-well plates. In the screen, tamoxifen and doxorubicin were used as positive controls. Library compounds were measured for their ability to cause the activation of caspase 3/7 in the cell line, as reflected by an increase in luminescence signal, in a concentration-dependent manner. Data were normalized to the controls for basal activity (DMSO only) and 100% stimulation (100 uM tamoxifen). AC50 values were determined from concentration-response data modeled with the standard Hill equation.
qHTS protocol for caspase 3/7 assay in NIH 3T3 cells
[Step] [Parameter] [Value] [Description]
1. Reagent; 5 uL; 1000 NIH 3T3 cells/well
2. Time; 5 hr; 37 °C incubation
4. Controls; 23 nL; Tamoxifen 0.23 uM to 100 uM & Doxorubicin 7.0 pM to 100 uM
5. Time; 16 hr; 37 °C incubation
6. Reagent; 5 uL; Caspase-Glo 3/7 reagent
7. Time; 20 min; Room Temperature
8. Detection; Luminescence; Viewlux plate reader
Keywords: caspase 3/7, apoptosis, NIH 3T3 cell line, luminescence, NTPHTS, NTPHTS_NCGC, NIEHS, EPA, DSSTox, MLSMR, MLSCN, NIH Roadmap, qHTS, NCGC
For the molecule `CC(C#N)CCC#N` (stereo not given), the Potency result was “inactive”.
As for `C(CCOCC1CO1)COCC1CO1` (stereo not given), the entry is “inactive”; as for `Nc1ccc(Cc2ccc(N)cc2)cc1`, “inactive”; as for `O=[N+]([O-])c1cccc(O)c1`, “inactive”.
As for `CCOC(=O)CC(SP(=O)(OC)OC)C(=O)OCC` (stereo not given), the entry is “inactive”; as for `O=C(O)C(Cl)Br` (stereo not given), “inactive”; as for `CCCCOC(=O)c1ccccc1N`, “inactive”.
As for `[O-][Cl+2]([O-])O`, the entry is “inactive”; as for `C=CCO`, “inactive”.
On to `O=C(O)CBr`, for which the Potency entry is “inactive”.
Take `CN(C)c1ccc(N(C)C)cc1`: the Potency result is “inactive”.
Turning to `C=C(Cl)CCl`, the Potency result is “inactive”.
To `Cc1cc(-c2ccc(N)c(C)c2)ccc1N` belongs “inactive”; to `Cc1ccc(N)cc1N`, “inactive”; to `Oc1cc(Cl)ccc1Cl`, “inactive”.
In the case of `Cc1ccc(N)cc1C`, the Potency result was “inactive”.
As for `O=C(Cc1ccccc1)OCc1ccccc1`, the entry is “inactive”; as for `Cc1ccc(N)c(C)c1`, “inactive”.
As for `C/C=C/CC#N`, the Potency result was “inactive”.
As for `Nc1cccc(Cl)c1`, the entry is “inactive”.
Consider `C=CC(=O)OC`, for which the Potency entry was “inactive”.
As for `c1ccc(P(c2ccccc2)c2ccccc2)cc1`, the entry is “inactive”.
To `O=Cc1ccc2c(c1)OCO2` belongs “inactive”.
`Nn1cnnc1`: the Potency result was “inactive”.
In the case of `CNC(=O)O/N=C/C(C)(C)S(C)=O` (stereo not given), the Potency entry was “inactive”.
To `CN(C)c1ccccc1` belongs “inactive”; to `Oc1cc(Cl)c(Cl)c(Cl)c1`, “inactive”; to `ClC=CCl`, “inactive”.
As for `Nc1cc(Cl)cc(C(=O)O)c1Cl`, the entry is “inactive”.
As for `Cc1cc(C)cc(OP(=O)(Oc2cc(C)cc(C)c2)Oc2cc(C)cc(C)c2)c1`, the entry is “inactive”; as for `CCCBr`, “inactive”; as for `Nc1cc(Cl)cc(Cl)c1`, “inactive”.
On to `C=CCc1cc(OC)c2c(c1)OCO2`, for which the Potency entry was “inactive”.
For `Nc1ccc(-c2ccc(N)cc2)cc1`, the Potency result is “inactive”.
As for `CCNCC`, the entry is “inactive”; as for `Oc1cccc(Cl)c1Cl`, “inactive”; as for `Cl/C=C/Cl`, “inactive”.
As for `O=[N+]([O-])c1c(Cl)c(Cl)c(Cl)c(Cl)c1Cl`, the figure is 31.6 µM (active); as for `CCCN(CCC)c1c([N+](=O)[O-])cc(C(F)(F)F)cc1[N+](=O)[O-]`, “inactive”; as for `Nc1ccc2ccccc2c1`, “inactive”.
